This is an account of results in PubChem BioAssay.

The inhibition is the relative decrease from the control value, in per cent.

A number with no mark means an inactive call. No rule for the calls is given here.

The experiment deals with Pantothenate synthetase (Mycobacterium tuberculosis (strain ATCC 25618 / H37Rv)) (UniProt P9WIL5). As to the kind of experiment: Recombinant Mtb pantothenate synthetase (PanC) inhibitors, coupled enzyme, confirmatory (AID 375).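 Also: 0% = full reaction with vehicle and 100% = no enzyme background.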 The settings on record: coupled enzyme assay; at 10 µM, hits give high values.
Sequence of Pantothenate synthetase (Mycobacterium tuberculosis (strain ATCC 25618 / H37Rv)) (P9WIL5 whole entry, looked up): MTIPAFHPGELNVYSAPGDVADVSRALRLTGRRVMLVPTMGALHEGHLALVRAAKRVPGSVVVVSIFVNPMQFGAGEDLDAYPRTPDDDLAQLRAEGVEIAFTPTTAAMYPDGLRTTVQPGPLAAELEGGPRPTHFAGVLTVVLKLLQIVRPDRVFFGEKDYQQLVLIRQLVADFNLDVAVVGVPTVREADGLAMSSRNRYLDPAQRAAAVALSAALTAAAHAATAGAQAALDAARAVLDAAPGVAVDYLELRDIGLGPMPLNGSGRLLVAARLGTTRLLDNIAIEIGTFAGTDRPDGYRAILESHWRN
With `CCCCCn1c(CCNC(=O)CCC)nc2ccccc21`, the inhibition is 0%. As for `Cc1cc(SCC(N)=O)nc(SCC(=O)c2ccccc2)n1`, the inhibition is 0%. Consider `O=C(CSc1nnc(-c2cccs2)o1)NCC1CN(Cc2ccccc2)CCO1` (stereo not drawn), for which the inhibition is 0%. On to `N#Cc1nc(COc2ccccc2Cl)oc1N1CCCCCC1`, for which the inhibition is 0%. As to `COCc1nnc(NS(=O)(=O)c2ccc(Br)cc2)s1`, the inhibition is 2%. Take `O=C(CSc1nnc(-c2cccnc2)o1)Nc1ccccn1`: the inhibition was 0%.

With `CCCCCn1c2nc3ccccc3nc2c2c(=O)n(CC(C)C)cnc21`, the inhibition is 7%. Regarding `CC(C)Cc1n[nH]c(=O)[nH]1`, the inhibition was 2%.

As to `COc1ccc(NC(=O)CC2CCCCC2)cc1OC`, the inhibition was 4%. In the case of `CC(=O)N1CCc2cc(S(=O)(=O)NCCC(=O)NC3CCCc4ccccc43)ccc21` (stereo not drawn), the inhibition is 0%. For `Cc1nc2cc(C(=O)O)ccc2n1-c1ccc(F)cc1F` the value was 2%.

As for `COc1cc2nc(N3CCN(C(=O)c4ccco4)CC3)nc(N)c2cc1OC`, the inhibition is 2%. For `CC(C(=O)Nc1ccccc1-c1ccccc1)N1CCOCC1` (stereo not drawn), the inhibition was 1%. Take `CCOC(=O)CC12CN3CN(C1)CC(CC(=O)OCC)(C3)C2=O`: the inhibition is 1%. As for `O=C(Nc1ccc(CN2CCOCC2)cc1)c1cc2ccccn2n1`, the inhibition is 0%.

Take `CCCCn1c(SCC(=O)c2ccc3c(c2)OCCO3)nnc1-c1ccco1`: the inhibition is 4%. On to `CCOC(=O)c1nnc2cc(-c3ccc(Br)cc3)nn2c1C`, for which the inhibition is 0%. Consider `O=C(C1CCCCC1)N1CCC(c2nc3c(nnn3Cc3c(F)cccc3Cl)c(=O)[nH]2)CC1`, for which the inhibition was 0%.
